Measured values from PubChem BioAssay AID1159580 (chemical genetic matrix, 2015).
Among all 5,500 compounds or so, about 2,000 (36%) were called active. Inconclusive results (about 18%) are left out. No stated cut-off is given here; in the data, active means normalized growth mostly below about 0.91 (no sharp cut-off); inconclusive means no clear call, values can overlap the other calls; inactive means mostly above about 0.92. The list shows a part of the results.

Experiment: chemical genetic growth profiling, strain panel (AID 1159580);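 further: tested at 20 µM; growth read once vehicle control cultures reached saturation at 30 °C; 1 = growth at the plate median or of vehicle wells; lower values mean less growth of the strain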
Details: S. cerevisiae deletion strains, growth OD
[1] = locus YDL101C, strain DUN1, active compounds read low
[2] = locus YHR030C, strain SLT2, active compounds read low
[3] = locus YAR019C, strain CDC15, active compounds read low
[4] = locus YBL105C, strain PKC1, active compounds read low
[5] = locus YBR135W, strain CKS1, active compounds read low
[6] = locus YBR136W, strain MEC1, active compounds read low
[7] = locus YBR160W, strain CDC28, active compounds read low
[8] = locus YDL017W, strain CDC7, active compounds read low
[9] = locus YDL028C, strain MPS1, active compounds read low
[10] = locus YDL108W, strain KIN28, active compounds read low
[11] = locus YDL132W, strain cdc53, active compounds read low
[12] = locus YDL214C, strain PRR2, active compounds read low
[13] = locus YDR052C, strain DBF4, active compounds read low
[14] = locus YDR054C, strain cdc34, active compounds read low
[15] = locus YDR226W, strain ADK1, active compounds read low
[16] = locus YDR477W, strain SNF1, active compounds read low
[17] = locus YER123W, strain YCK3, active compounds read low
[18] = locus YER133W, strain GLC7, active compounds read low
[19] = locus YFL009W, strain cdc4, active compounds read low
[20] = locus YFL029C, strain CAK1, active compounds read low
[21] = locus YFR003C, strain YPI1, active compounds read low
[22] = locus YFR019W, strain FAB1, active compounds read low
[23] = locus YFR028C, strain CDC14, active compounds read low
[24] = locus YGR040W, strain KSS1, active compounds read low
[25] = locus YGR052W, strain FMP48, active compounds read low
[26] = locus YGR092W, strain DBF2, active compounds read low
[27] = locus YHR079C, strain IRE1, active compounds read low
[28] = locus YHR082C, strain KSP1, active compounds read low
[29] = locus YHR205W, strain SCH9, active compounds read low
[30] = locus YIL147C, strain SLN1, active compounds read low
[31] = locus YJL095W, strain BCK1, active compounds read low
[32] = locus YJL128C, strain PBS2, active compounds read low
[33] = locus YJL157C, strain FAR1, active compounds read low
[34] = locus YJR016C, strain ILV3, active compounds read low
[35] = locus YJR066W, strain TOR1 (second series), active compounds read low
[36] = locus YJR066W, strain TOR1, active compounds read low
[37] = locus YKL048C, strain ELM1, active compounds read low
[38] = locus YKL067W, strain YNK1, active compounds read low
[39] = locus YKL101W, strain HSL1, active compounds read low
[40] = locus YKL193C, strain SDS22, active compounds read low
[41] = locus YKL203C, strain TOR2, active compounds read low
[42] = locus YLR113W, strain HOG1, active compounds read low
[43] = locus YLR133W, strain CKI1, active compounds read low
[44] = locus YLR403W, strain SFP1, active compounds read low
[45] = locus YML070W, strain DAK1, active compounds read low
[46] = locus YMR001C, strain CDC5, active compounds read low
[47] = locus YMR205C, strain PFK2 (second series), active compounds read low
[48] = locus YMR277W, strain FCP1, active compounds read low
[49] = locus YNL006W, strain LST8, active compounds read low
[50] = locus YNL020C, strain ARK1, active compounds read low
[51] = locus YNL161W, strain CBK1, active compounds read low
[52] = locus YNL183C, strain NPR1, active compounds read low
[53] = locus YNL207W, strain RIO2, active compounds read low
[54] = locus YNL222W, strain SSU72, active compounds read low
[55] = locus YNL307C, strain MCK1 (second series), active compounds read low
[56] = locus YOL078W, strain AVO1, active compounds read low
[57] = locus YOL136C, strain PFK27, active compounds read low
[58] = locus YOR061W, strain CKA2, active compounds read low
[59] = locus YOR119C, strain RIO1, active compounds read low
[60] = locus YOR231W, strain MKK1, active compounds read low
[61] = locus YOR329C, strain SCD5, active compounds read low
[62] = locus YPL031C, strain PHO85, active compounds read low
[63] = locus YPL153C, strain RAD53, active compounds read low
[64] = locus YPL204W, strain HRR25, active compounds read low
[65] = locus YPL209C, strain IPL1, active compounds read low
[66] = locus YPL256C, strain CLN2, active compounds read low
[67] = locus YPR025C, strain CCL1, active compounds read low
[68] = locus YPR106W, strain ISR1, active compounds read low
[69] = locus YPR111W, strain DBF20, active compounds read low
[70] = strain NNK1, active compounds read low
[71] = strain TSCII, active compounds read low

Measured: normalized growth

CNC(=S)N/N=C\c1cc(Br)cc(Br)c1O
inactive: [1] 0.912 | locus YHR087W, strain rtc3, active compounds read low 0.944 | locus YLR058C, strain SHM2 (second series), active compounds read low 1 | locus YMR219W, strain ESC1, active compounds read low 0.956
active: locus YAL013W, strain DEP1, active compounds read low 0.794 | locus YBR229C, strain ROT2, active compounds read low 0.919 | locus YCL061C, strain MRC1, active compounds read low 0.861 | locus YDL134C, strain PPH21, active compounds read low 0.537 | locus YDR150W, strain NUM1, active compounds read low 0.755 | locus YEL061C, strain CIN8, active compounds read low 0.463 | locus YGR078C, strain PAC10, active compounds read low 0.912 | locus YGR229C, strain SMI1, active compounds read low 0.813 | [2] 0.237 | locus YJR043C, strain POL32, active compounds read low 0.814 | locus YJR075W, strain HOC1, active compounds read low 0.847 | locus YKL190W, strain CNB1, active compounds read low 0.36 | locus YLR039C, strain RIC1, active compounds read low 0.155 | locus YLR085C, strain ARP6, active compounds read low 0.139 | locus YLR262C, strain YPT6, active compounds read low 0.15 | locus YML094W, strain GIM5, active compounds read low 0.586 | locus YMR263W, strain SAP30, active compounds read low 0.743 | locus YMR307W, strain GAS1, active compounds read low 0.252 | locus YNL153C, strain GIM3, active compounds read low 0.875 | locus YNL298W, strain CLA4 (second series), active compounds read low 0.311 | locus YNL322C, strain KRE1, active compounds read low 0.817 | locus YNR030W, strain Alg12, active compounds read low 0.274 | locus YPL055C, strain LGE1, active compounds read low 0.485 | locus YPL241C, strain CIN2, active compounds read low 0.522 | locus YPR135W, strain CTF4, active compounds read low 0.334

CC(C)(C)NC(=S)N/N=C\c1cc(Br)c(O)c(Br)c1
inactive: [3] 0.966 | [4] 0.969 | [5] 0.962 | [6] 0.965 | [7] 0.967 | [8] 0.966 | [9] 0.967 | [1] 0.959 | [10] 0.971 | [11] 0.955 | [12] 0.944 | [13] 0.971 | [14] 0.957 | [15] 0.946 | [16] 0.917 | [17] 0.917 | [18] 0.944 | [19] 0.962 | [20] 0.958 | [21] 0.971 | [22] 0.929 | [23] 0.952 | [24] 0.919 | [25] 0.968 | [26] 0.947 | [27] 0.926 | [28] 0.922 | [29] 0.938 | [30] 0.971 | [31] 0.875 | [32] 0.976 | [33] 0.957 | [34] 0.955 | [35] 0.932 | [36] 0.864 | [37] 0.951 | [38] 0.945 | [39] 0.927 | [40] 0.959 | [41] 0.897 | [42] 0.896 | [43] 0.928 | [44] 0.92 | [45] 0.959 | [46] 0.965 | [47] 0.949 | [48] 0.97 | [49] 0.965 | [50] 0.929 | [51] 0.969 | [52] 0.87 | [53] 0.964 | [54] 0.963 | [55] 0.898 | [56] 0.961 | [57] 0.938 | [58] 0.921 | [59] 0.932 | [60] 0.956 | [61] 0.969 | [62] 0.92 | [63] 0.953 | [64] 0.904 | [65] 0.966 | [66] 0.902 | [67] 0.966 | [68] 0.957 | [69] 0.955 | [70] 0.959 | [71] 0.965
active: [2] 0.768

Cc1cc(Br)c(O)c(/C=N\NC(=S)NC(C)(C)C)c1
active: [2] 0.752 | [42] 0.782 | [66] 0.838
inactive: [3] 0.98 | [4] 0.987 | [5] 0.971 | [6] 0.981 | [7] 0.978 | [8] 0.972 | [9] 0.972 | [1] 0.993 | [10] 0.969 | [11] 0.984 | [12] 0.922 | [13] 0.982 | [14] 0.98 | [15] 0.965 | [16] 0.91 | [17] 0.894 | [18] 0.879 | [19] 0.981 | [20] 0.973 | [21] 0.976 | [22] 0.959 | [23] 0.975 | [24] 0.893 | [25] 0.883 | [26] 0.823 | [27] 0.872 | [28] 0.97 | [29] 0.942 | [30] 0.981 | [31] 0.875 | [32] 0.952 | [33] 0.911 | [34] 0.99 | [35] 0.839 | [36] 0.899 | [37] 0.973 | [38] 0.934 | [39] 0.914 | [40] 0.98 | [41] 0.914 | [43] 0.917 | [44] 0.857 | [45] 0.917 | [46] 0.975 | [47] 0.944 | [48] 0.98 | [49] 0.98 | [50] 0.903 | [51] 0.975 | [52] 0.848 | [53] 0.976 | [54] 0.988 | [55] 0.893 | [56] 0.982 | [57] 0.947 | [58] 0.91 | [59] 0.967 | [60] 0.874 | [61] 0.988 | [62] 0.876 | [63] 0.906 | [64] 0.884 | [65] 0.981 | [67] 0.975 | [68] 0.987 | [69] 0.985 | [70] 0.982 | [71] 0.984
